Reference: ChEMBL document CHEMBL3433997, “St. Jude Leishmania screening dataset” (2016)

molecular target: Solute carrier family 2, facilitated glucose transporter member 1 (Homo sapiens) (UniProt P11166); assay: ST_JUDE_LEISH: Cytotoxicity at 2uM final concentration against transgenic Leishmania Mexicana promastigotes LmGLUT1 that are glucose transport deficient and complemented with the human glucose transporter GLUT1. Activity is measured by DNA content using SYBR green in vitro; type: functional
Sequence (P11166 whole entry): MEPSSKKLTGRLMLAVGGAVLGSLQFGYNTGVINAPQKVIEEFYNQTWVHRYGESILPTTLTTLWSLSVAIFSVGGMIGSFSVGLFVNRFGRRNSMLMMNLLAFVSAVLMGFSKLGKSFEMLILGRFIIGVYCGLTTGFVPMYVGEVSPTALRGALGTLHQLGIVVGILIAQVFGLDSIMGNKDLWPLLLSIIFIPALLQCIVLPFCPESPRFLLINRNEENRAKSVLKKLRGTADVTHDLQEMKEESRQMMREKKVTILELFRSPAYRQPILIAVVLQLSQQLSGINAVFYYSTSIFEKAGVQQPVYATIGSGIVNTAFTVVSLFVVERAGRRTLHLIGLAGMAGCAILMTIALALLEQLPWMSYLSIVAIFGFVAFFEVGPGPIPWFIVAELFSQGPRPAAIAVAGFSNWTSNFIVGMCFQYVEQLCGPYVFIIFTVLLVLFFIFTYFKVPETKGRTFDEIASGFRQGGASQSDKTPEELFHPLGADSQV

Point of comparison: `CC(C)c1sc(-c2ccc(C(C)(C)C)cc2)nc1C(=O)NCCCN1CCCC1=O`, inhibition 1.02%. Against it:
- Cc1cccc2nc(-c3ccc(-c4cccc(CN5CCCC(N)C5)c4)s3)[nH]c12 (centres undefined) — higher, 12.7%
- O=C(Nc1ccc(OC2CCN(Cc3ccc(F)cc3)CC2)c(Cl)c1)c1ccsc1 — lower, -1.74%
- COc1cccc(C(=O)NC(C=Cc2ccccc2)c2cc(Cl)c3cccnc3c2O)c1 (centres undefined) — higher, 2.89%
- CCCN1CCN(CC(O)CNC(=O)Nc2ccc(Cl)cc2)CC1 (centres undefined) — higher, 2.81%
- O=C(Nc1ccon1)c1cc(-c2cccnc2)nc2ccc(Cl)cc12 — higher, 5.01%
- N#Cc1cccc(NC(=O)NC2CCN(CCCCCNC(=O)/C=C/c3ccc(Cl)c(Cl)c3)CC2)c1 — higher, 4.68%
- CC(Cc1ccc(C(=O)OC(c2ccccc2)c2ccccc2)cc1)NCC(O)c1ccccc1 (centres undefined) — lower, 0.9%
- O=C(/C=C/c1ccc(Cl)c(Cl)c1)NCCCCCCN1CCN(C(=O)Nc2ccc(OC(F)F)cc2)CC1 — higher, 5.36%
- O=C(Nc1ccccc1-c1ccccc1)C1CCCN1C(=O)Nc1ccc(Cl)cc1 (centres undefined) — lower, -0.38%
- CC(=O)c1cc(N2CCCC2)ccc1N — higher, 2.5%
- Cc1cc(N2CCOCC2)nc(Nc2ccc(NC(=O)c3cccc4ccccc34)cc2)n1 — higher, 7.25%
- O=C(/C=C/C=C/c1ccc(Cl)c(Cl)c1)NCCCCCN1CCCC2CCCCC21 (centres undefined) — higher, 13.3%
- COc1cccc(CNc2noc(-c3c(-c4ccccc4)noc3C)n2)c1OC — higher, 3.64%
- O=C(Nc1ccc(OC2CCN(Cc3ccc(F)cc3)C2)c(Cl)c1)c1ccco1 (centres undefined) — higher, 3.67%
- CCCCCOc1c(CCC)cc(Cc2cnc(N)nc2N)cc1CCC — higher, 14.7%
- Cc1[nH]n(-c2cccc(Cl)c2)c(=O)c1-c1ccc(Cl)cc1 — lower, -3.78%
- CC(C)Nc1nc(NCCc2c[nH]cn2)nc(NCc2cccc3ccccc23)n1 — lower, -1.11%
- Cc1cc2c3c(N)nc(N)nc3ccc2n1C — higher, 6.53%
- O=C(Nc1ccc(OC2CCN(Cc3ccccc3)CC2)c(Cl)c1)c1ccco1 — higher, 8.6%
- COc1ccc(CNc2ccnc3cc(OC)ccc23)cc1 — lower, -1.06%
- NCCCNc1nc(Nc2ccc(C(F)(F)F)cc2F)c2c(=O)[nH]ccc2n1 — higher, 3.4%
- Cc1ccc(N2C(=O)C3C(C2=O)C2(c4ccccc4)C(=O)C3(c3ccccc3)C(c3ccccc3)=C2c2ccccc2)cc1 (centres undefined) — lower, 0.73%
- CC(C)CCNc1nc(NCc2ccccc2)c2cc(O)ccc2n1 — higher, 5.89%
- O=C(NCc1ccccn1)C(c1cc2ccccc2o1)N1CCN(C(c2ccccc2)c2ccccc2)CC1 (centres undefined) — lower, 0.6%

molecular target: Hexose transporter 1 (Plasmodium falciparum) (UniProt O97467); assay: ST_JUDE_LEISH: Cytotoxicity at 2uM final concentration against transgenic Leishmania Mexicana promastigotes LmPfHT that are glucose transport deficient and complemented with the Plasmodium falciparum hexose transporter. Activity is measured by DNA content using SYBR green in vitro; type: functional

Point of comparison: `CCCCNC(=O)c1[nH]c2c(NC(=O)COc3ccccc3)cccc2c1-c1cccc(NC(=O)C(N)CO)c1` (centres undefined), inhibition 9.02%. Against it:
- Cc1ccn2c(N(Cc3ccccc3)C(=O)c3ccc(Cl)c(Cl)c3)c(-c3ccccc3)nc2c1 — lower, 3.03%
- COc1cc2c(cc1OC)C(C(=O)Nc1cc(OC)c(OC)c(OC)c1)C(c1ccc(SC)cc1)N(C)C2=O (centres undefined) — lower, 0.98%
- O=C(Cc1ccc(NC(=O)c2ccc(O)c(-c3ccc(Cl)c(Cl)c3)c2)cc1)NCc1cccc(C(F)(F)F)c1 — lower, 2.65%
- Cc1cc(N/N=C/c2ccccc2[N+](=O)[O-])c2cc(F)ccc2n1 — lower, 1.95%
- O=c1cc(NCCCN(Cc2cc3c(Cl)cc(Cl)cc3[nH]2)Cc2cc3c(Cl)cc(Cl)cc3[nH]2)[nH]c2ccccc12 — higher, 9.4%
- COc1ccc(-c2cc(-c3ccc(S(C)(=O)=O)cc3)cnc2N)cn1 — lower, 0.74%
- Cc1cc(OCCCNc2nc(NCCc3ccc(O)cc3)nc(N3CCNCC3)n2)c(Cl)c(C)c1Cl — lower, 1.22%
- CCNc1cc(C)nc(Nc2ccc(NC(=O)c3ccccc3Br)cc2)n1 — higher, 9.16%
- COc1c(C2CCN(CCCCNC(=O)c3cccc(-c4ccc(C(F)(F)F)cc4)c3)CC2)ccc2c1CCCC2 — lower, 1.75%
- COc1ccccc1NC(=O)Nc1cccc(-c2cccc(-c3nc4cccc(C)c4[nH]3)c2)c1 — lower, 0.52%
- CCCNC(=O)C1Cc2c([nH]c3ccc(Br)cc23)C2(CCN(CCc3ccccc3)CC2)N1 (centres undefined) — lower, 0.12%
- NCC(=O)NC12CC3CC(CC(C3)C1)C2 — lower, 2.25%
- Cc1ccc(NC(=O)c2ccc3ncccc3c2)cc1OC1CCN(Cc2ccsc2)C1 (centres undefined) — lower, 1.3%
- Cc1cccc2nc(-c3ccc(-c4cccc(CN5CCCC(N)C5)c4)s3)[nH]c12 (centres undefined) — higher, 11.2%
- O=C(Nc1ccc(OC2CCN(Cc3ccc(F)cc3)CC2)c(Cl)c1)c1ccsc1 — lower, 2.64%
- COc1cccc(C(=O)NC(C=Cc2ccccc2)c2cc(Cl)c3cccnc3c2O)c1 (centres undefined) — lower, 2.04%
- CCCN1CCN(CC(O)CNC(=O)Nc2ccc(Cl)cc2)CC1 (centres undefined) — lower, 0.64%
- O=C(Nc1ccon1)c1cc(-c2cccnc2)nc2ccc(Cl)cc12 — lower, 3.36%
- N#Cc1cccc(NC(=O)NC2CCN(CCCCCNC(=O)/C=C/c3ccc(Cl)c(Cl)c3)CC2)c1 — lower, 5.86%
- CC(Cc1ccc(C(=O)OC(c2ccccc2)c2ccccc2)cc1)NCC(O)c1ccccc1 (centres undefined) — lower, 0.98%
- O=C(/C=C/c1ccc(Cl)c(Cl)c1)NCCCCCCN1CCN(C(=O)Nc2ccc(OC(F)F)cc2)CC1 — lower, 6.98%
- O=C(Nc1ccccc1-c1ccccc1)C1CCCN1C(=O)Nc1ccc(Cl)cc1 (centres undefined) — lower, -0.89%
- CC(=O)c1cc(N2CCCC2)ccc1N — lower, 2.6%
- Cc1cc(N2CCOCC2)nc(Nc2ccc(NC(=O)c3cccc4ccccc34)cc2)n1 — lower, 8.47%
- O=C(/C=C/C=C/c1ccc(Cl)c(Cl)c1)NCCCCCN1CCCC2CCCCC21 (centres undefined) — higher, 12.3%
- COc1cccc(CNc2noc(-c3c(-c4ccccc4)noc3C)n2)c1OC — lower, 3.83%
- O=C(Nc1ccc(OC2CCN(Cc3ccc(F)cc3)C2)c(Cl)c1)c1ccco1 (centres undefined) — lower, 3.44%
- CCCCCOc1c(CCC)cc(Cc2cnc(N)nc2N)cc1CCC — higher, 12.3%
- Cc1[nH]n(-c2cccc(Cl)c2)c(=O)c1-c1ccc(Cl)cc1 — lower, -2.18%
- CC(C)Nc1nc(NCCc2c[nH]cn2)nc(NCc2cccc3ccccc23)n1 — lower, -0.07%
- Cc1cc2c3c(N)nc(N)nc3ccc2n1C — higher, 10.4%
- O=C(Nc1ccc(OC2CCN(Cc3ccccc3)CC2)c(Cl)c1)c1ccco1 — higher, 10.1%
- CC(C)c1sc(-c2ccc(C(C)(C)C)cc2)nc1C(=O)NCCCN1CCCC1=O — lower, 1.22%
- COc1ccc(CNc2ccnc3cc(OC)ccc23)cc1 — higher, 12.2%
- NCCCNc1nc(Nc2ccc(C(F)(F)F)cc2F)c2c(=O)[nH]ccc2n1 — lower, 3.63%
- Cc1ccc(N2C(=O)C3C(C2=O)C2(c4ccccc4)C(=O)C3(c3ccccc3)C(c3ccccc3)=C2c2ccccc2)cc1 (centres undefined) — lower, 0.67%
- CC(C)CCNc1nc(NCc2ccccc2)c2cc(O)ccc2n1 — lower, 5.74%
- O=C(NCc1ccccn1)C(c1cc2ccccc2o1)N1CCN(C(c2ccccc2)c2ccccc2)CC1 (centres undefined) — lower, 2.14%
